From PubChem BioAssay (Tox21)
A number with no mark means an inactive call. The call rests on the fitted dose curve; in most records, active means well fitted curve in the direction sought with a large enough effect in the repeat runs; inconclusive means weak or mixed curves; inactive means no such curve, though single readings can be large; an effect the other way counts as inactive or inconclusive. Results filed as inconclusive are left out.

Assay: Human pregnane X receptor (PXR) small molecule agonists, qHTS cell viability counter screen (AID 1346977); further: nearly all actives have a fitted effect of over 50% in size
Settings: PXR-Luc HepG2 viability, CellTiter-Fluor, 24 h; series mostly up to 92.4 µM; activity change, negative = cytotoxicity: at the top concentration
Summary of the method: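 PXR-Luc HepG2 cells in medium with 5% charcoal-stripped FBS were pre-incubated 5hr, then exposed to compounds for 24hr at 37C. Viability was read in the same wells by CellTiter-Fluor fluorescence, reagent added after 23hr with a 1hr incubation.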
On the % scale 0 is the no-effect control and ±100 the full control effect.

SMILES | activity change, negative = cytotoxicity
Fc1cc(Br)ccc1CBr | 0.0279% [at 42.5 µM]
CCOP(=S)(Oc1cnc(C(C)(C)C)nc1)OC(C)C (configuration not stated) | -0.525%
C[C@]12CC[C@H]3[C@@H](CCC4=CC(=O)CC[C@@]43C)[C@@H]1CC[C@@H]2C(=O)O | 9.01% [at 42.5 µM]
CC1(C(=O)Nc2ccc(O)c(Cl)c2Cl)CCCCC1 | 4.84%
Cc1nnc2n1-c1sc(CCC(=O)N3CCOCC3)cc1C(c1ccccc1Cl)=NC2 | 1.77% [at 42.5 µM]
CN(N=O)C(N)=O | 0.95%
Nc1n[nH]c(N)n1 | -5.05%
Cc1ncsc1CCCl | 20.3% [at 42.5 µM]
CNNC | -0.203%
O=[N+]([O-])c1cccc(O)c1 | -1.43%
CCC(Cl)[N+](=O)[O-] (configuration not stated) | 9.8%
O=[N+]([O-])c1ccc(CBr)cc1 | 0.829%
O=C(O)c1cccc(Cl)c1 | 16.7%
CCOP(=S)(OCC)Oc1cc(-c2ccccc2)on1 | 16.6%
COC(=O)C(c1ccccc1)C1CCCCN1 (configuration not stated) | 6.35%
COP(=S)(OC)Oc1c(Cl)cc(C)cc1Cl | 6.41%
CCOC(=O)/C=C(C)/C=C/C[C@@H](C)CCCC(C)C | 8.33%
O=[N+]([O-])c1ccc2c3c(cccc13)CC2 | -14.5%

Assay: Caspase-3/7 induction in HepG2 cells by small molecules, qHTS assay (AID 1346978); further: nearly all actives have a fitted effect of over 15% in size
Settings: HepG2 caspase-3/7 activation, Caspase-Glo luminescence, 17 h; series mostly up to 92.4 µM; caspase activation: at the top concentration
Summary of the method: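 Wild-type HepG2 cells (2,000/well) were settled 5 h at 37 C, 5% CO2, then exposed to compounds in DMSO for 17 h. Caspase-3/7 activity was read by luminescence 30 min after adding Caspase-Glo 3/7 reagent at room temperature.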

SMILES | caspase activation
[As]#[In] | 0.516%
CN1CCC(O)(c2ccc(F)cc2)C(C(=O)c2ccc(F)cc2)C1 (configuration not stated) | -0.647% [at 42.5 µM]
ClCCOCOCCCl | 0.806%
Cc1ccccc1CO[C@@H]1C[C@@]2(C(C)C)CC[C@]1(C)O2 | 3.46%
CC1(C)CON(Cc2ccccc2Cl)C1=O | 0.183%
O=C(NCO)NCO | 0.158%
CC(C)[N+](=O)[O-] | -0.0126%
[O]=[Cd] | -1.2%
CNC(=O)Oc1cccc(C(C)C)c1 | -1.5%
CC(C(O)c1ccccc1)N(C)C/C=C/c1ccccc1 (configuration not stated) | 1.11% [at 42.5 µM]
CCC1(c2ccccc2)C(=O)N=C(O)NC1=O (configuration not stated) | 0.688%
CC(C(=O)c1ccccc1)N(C)C (configuration not stated) | 0.165% [at 42.5 µM]
O=C(CCCN1CCC(n2c(=O)[nH]c3ccccc32)CC1)c1ccc(F)cc1 | -0.308% [at 42.5 µM]
CCOC(=O)C1(c2ccccc2)CCN(CCc2ccc(N)cc2)CC1 | 0.459% [at 42.5 µM]
O=[N+]([O-])c1cccc2cccnc12 | 0.676%
COC(C)(C)C | -1.02%
COc1cc(C[C@@H](C)N)c(OC)cc1C | 0.983%
CC(CC(C#N)(c1ccccc1)c1ccccc1)N(C)C (configuration not stated) | 3.02%
NC(=O)c1cc([N+](=O)[O-])cc([N+](=O)[O-])c1 | 0.252% [at 42.5 µM]

Assay: Caspase-3/7 induction in CHO-K1 cells by small molecules, qHTS cell viability counter screen (AID 1346979); further: nearly all actives have a fitted effect of over 35% in size
Settings: CellTiter-Fluor fluorescence, 17 h; series mostly up to 92.4 µM; activity change, negative = cytotoxicity: at the top concentration
Summary of the method: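 Wild-type CHO-K1 cells were seeded at 1,500 per well, rested 5hr at 37 C, then exposed to compounds in DMSO. After 16hr, CellTiter-Fluor reagent was added and fluorescence read 1hr later as the viability measure.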

SMILES | activity change, negative = cytotoxicity
[As]#[In] | 7.33%
CN1CCC(O)(c2ccc(F)cc2)C(C(=O)c2ccc(F)cc2)C1 (configuration not stated) | -0.0163% [at 42.5 µM]
ClCCOCOCCCl | 0.538%
Cc1ccccc1CO[C@@H]1C[C@@]2(C(C)C)CC[C@]1(C)O2 | -5.86%
CC1(C)CON(Cc2ccccc2Cl)C1=O | 0.712%
CN(N=O)C(N)=O | 4.13%
O=C(NCO)NCO | 7.6%
CC(C)[N+](=O)[O-] | 0.408%
[O]=[Cd] | 5.99%
Cc1ncsc1CCCl | 8.07% [at 42.5 µM]
CNC(=O)Oc1cccc(C(C)C)c1 | -2.55%
O=[N+]([O-])c1cccc(O)c1 | -0.947%
CC(C(O)c1ccccc1)N(C)C/C=C/c1ccccc1 (configuration not stated) | 4% [at 42.5 µM]
O=C(O)c1cccc(Cl)c1 | 9.7%
CCC1(c2ccccc2)C(=O)N=C(O)NC1=O (configuration not stated) | 4.36%
CC(C(=O)c1ccccc1)N(C)C (configuration not stated) | 9.01% [at 42.5 µM]
O=C(CCCN1CCC(n2c(=O)[nH]c3ccccc32)CC1)c1ccc(F)cc1 | -6.2% [at 42.5 µM]
CCOP(=S)(OCC)Oc1cc(-c2ccccc2)on1 | 2.58%
CCOC(=O)C1(c2ccccc2)CCN(CCc2ccc(N)cc2)CC1 | 4.05% [at 42.5 µM]
COP(=S)(OC)Oc1c(Cl)cc(C)cc1Cl | 5.72%
O=[N+]([O-])c1cccc2cccnc12 | 0.976%
COC(C)(C)C | 0.574%
COc1cc(C[C@@H](C)N)c(OC)cc1C | -0.1%
CC(CC(C#N)(c1ccccc1)c1ccccc1)N(C)C (configuration not stated) | -10.2%
NC(=O)c1cc([N+](=O)[O-])cc([N+](=O)[O-])c1 | 0.186% [at 42.5 µM]

Assay: Caspase-3/7 induction in CHO-K1 cells by small molecules, qHTS assay (AID 1346980); further: nearly all actives have a fitted effect of over 15% in size
Settings: CHO-K1 caspase-3/7 induction, Caspase-Glo luminescence, 17 h; series mostly up to 92.4 µM; caspase-3/7 activation: at the top concentration
Summary of the method: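 Wild-type cells were seeded at 1,500 per well and settled 5 hr at 37 C, 5% CO2, then exposed to DMSO-dissolved compounds for 17 hr. Caspase-Glo 3/7 reagent was added, and luminescence was read after 30min at room temperature.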

SMILES | caspase-3/7 activation
Fc1cc(Br)ccc1CBr | 2.48% [at 42.5 µM]
CCOP(=S)(Oc1cnc(C(C)(C)C)nc1)OC(C)C (configuration not stated) | 2.33%
[As]#[In] | 1.16%
C[C@]12CC[C@H]3[C@@H](CCC4=CC(=O)CC[C@@]43C)[C@@H]1CC[C@@H]2C(=O)O | 0.0117% [at 42.5 µM]
CN1CCC(O)(c2ccc(F)cc2)C(C(=O)c2ccc(F)cc2)C1 (configuration not stated) | -0.608% [at 42.5 µM]
ClCCOCOCCCl | -1.04%
Cc1ccccc1CO[C@@H]1C[C@@]2(C(C)C)CC[C@]1(C)O2 | 3.65%
CC1(C)CON(Cc2ccccc2Cl)C1=O | -0.0815%
O=C(NCO)NCO | 0.529%
CC(C)[N+](=O)[O-] | 1.74%
[O]=[Cd] | 0.727%
Nc1n[nH]c(N)n1 | 0.154%
CNC(=O)Oc1cccc(C(C)C)c1 | -0.522%
CNNC | -0.147%
O=[N+]([O-])c1cccc(O)c1 | -0.601%
CCC(Cl)[N+](=O)[O-] (configuration not stated) | 0.413%
O=[N+]([O-])c1ccc(CBr)cc1 | 1.1%
CC(C(O)c1ccccc1)N(C)C/C=C/c1ccccc1 (configuration not stated) | 0.566% [at 42.5 µM]
CCC1(c2ccccc2)C(=O)N=C(O)NC1=O (configuration not stated) | 1.41%
CC(C(=O)c1ccccc1)N(C)C (configuration not stated) | -0.198% [at 42.5 µM]
O=C(CCCN1CCC(n2c(=O)[nH]c3ccccc32)CC1)c1ccc(F)cc1 | -0.401% [at 42.5 µM]
CCOP(=S)(OCC)Oc1cc(-c2ccccc2)on1 | -1.04%
COC(=O)C(c1ccccc1)C1CCCCN1 (configuration not stated) | 0.539%
CCOC(=O)C1(c2ccccc2)CCN(CCc2ccc(N)cc2)CC1 | 3.4% [at 42.5 µM]
O=[N+]([O-])c1cccc2cccnc12 | 0.637%
COC(C)(C)C | -0.739%
COc1cc(C[C@@H](C)N)c(OC)cc1C | 0.413%
CC(CC(C#N)(c1ccccc1)c1ccccc1)N(C)C (configuration not stated) | 2.22%
O=[N+]([O-])c1ccc2c3c(cccc13)CC2 | 1.14%
NC(=O)c1cc([N+](=O)[O-])cc([N+](=O)[O-])c1 | -0.659% [at 42.5 µM]
